Tau fibril FP – inhibitors of human tau fibril formation; hit rate 0.39% among 280,000; P10636; K18 P301L tau heparin fibrillization, Alexa594 FP, 6 h; Potency, µM (highest dose often 57.7 µM), actives largely listed as inhibitors; further: nearly all actives have a fitted effect of over 55% in size
Target sequence (P10636 561-689 P618L limits assumed): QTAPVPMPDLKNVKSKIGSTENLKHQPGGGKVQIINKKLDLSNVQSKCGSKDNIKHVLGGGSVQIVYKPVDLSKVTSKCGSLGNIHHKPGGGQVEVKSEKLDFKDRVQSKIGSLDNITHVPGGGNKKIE
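Quantitative HTS format: compounds meet 15 uM recombinant K18 P301L tau and Alexa 594-tau tracer in 100 mM sodium acetate pH 7; 20 uM heparin triggers fibrillization at 37 C over 6 hr; FP gives the signal.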
Tau ThT inhib – blocks human tau fibril formation measured by thioflavin T; P10636; recombinant tau K18 P301L, heparin-induced fibrillization, ThT fluorescence; Potency, µM (top dose mostly 57.4 µM), hits mostly inhibitors; hit rate 2.1% among 270,000; further: nearly all actives have a fitted effect of over 55% in size
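In this qHTS, human K18 P301L tau is incubated with compound and heparin for 6 hr at 37 C, and Thioflavin T fluorescence then reports fibril load.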
Tau fluor cs – counter-screen for tau fibril formation inhibitors | Potency, µM (doses to about 57.7 µM) | hit rate 0.93% among 280,000 | tau K18 P301L (four-repeat tau fragment) Alexa594 fluorescence, heparin fibrillization; further: nearly all actives have a fitted effect of over 55% in size
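Human K18 P301L tau (15 uM unlabeled plus 0.24 uM Alexa 594-labeled, final) in 100 mM sodium acetate pH 7 was mixed with compound and 20 uM heparin and incubated 6 hr at 37 C.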
NPSR antagonist – antagonists of human neuropeptide S receptor cAMP signaling; CHO-NPSR cells, cAMP TR-FRET, antagonist mode; Potency, µM (series often up to 38.3 µM), hits mostly inhibitors; hit rate 1% among 220,000; Q6W5P4; further: nearly all actives have a fitted effect of over 50% in size
Target sequence (Q6W5P4 whole entry, looked up): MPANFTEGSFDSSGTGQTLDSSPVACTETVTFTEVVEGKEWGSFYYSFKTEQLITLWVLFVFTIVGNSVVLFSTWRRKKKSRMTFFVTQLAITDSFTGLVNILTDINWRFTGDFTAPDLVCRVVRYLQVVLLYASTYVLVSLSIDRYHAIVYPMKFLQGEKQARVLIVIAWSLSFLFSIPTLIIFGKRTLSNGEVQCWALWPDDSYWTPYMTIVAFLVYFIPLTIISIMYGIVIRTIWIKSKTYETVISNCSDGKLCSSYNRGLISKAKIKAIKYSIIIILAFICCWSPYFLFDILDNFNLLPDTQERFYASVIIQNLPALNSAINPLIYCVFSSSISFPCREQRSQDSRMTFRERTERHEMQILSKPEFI
ALDH1A1 inh – blocks purified human ALDH1A1 activity | Potency, µM (doses to about 75.3 µM), actives largely listed as inhibitors | hit rate 7.3% among 220,000 | P00352 | Purified ALDH1A1, NADH fluorescence, propionaldehyde substrate; active means well fitted inhibition curve with a large enough effect, not every such curve was filed as active; inconclusive means small, poorly fitted or top-dose-only effect, or another doubt; inactive means no such curve, though single readings can be large or run the other way
HPGD inh – blocks human HPGD enzyme activity | hit rate 4.3% among 150,000 | AID 894 | P15428 | Potency, µM, most hits filed as inhibitors | purified HPGD, NADH fluorescence kinetic, PGE2 substrate; active means well fitted inhibition curve with a large enough effect, not every such curve was filed as active; inconclusive means small, poorly fitted or top-dose-only effect, or another doubt; inactive means no such curve, though single readings can be large or run the other way
Target sequence (P15428 whole entry, looked up): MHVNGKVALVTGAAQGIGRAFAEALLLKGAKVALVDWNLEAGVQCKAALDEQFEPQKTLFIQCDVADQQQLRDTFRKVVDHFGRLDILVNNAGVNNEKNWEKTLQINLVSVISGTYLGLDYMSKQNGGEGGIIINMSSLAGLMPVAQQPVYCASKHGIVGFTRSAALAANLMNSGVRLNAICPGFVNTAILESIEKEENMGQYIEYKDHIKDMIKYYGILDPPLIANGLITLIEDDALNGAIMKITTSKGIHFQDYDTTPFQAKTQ
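20 nM HPGD preincubated 15 min at room temperature with compound in 50 mM Tris-HCl pH 8, 0.01% Tween 20. Started with 1 mM NAD+ and 30 uM prostaglandin E2; NADH fluorescence (360/450 nm) read 5 times over 30-s intervals, last minus first.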
Large screens that a line does not name were inactive; [ ] = another dose, or the depositor's remark. Most compounds without a hit are left out; they make up all but 9.5% or so of the library. Unless noted, the call rests on the fitted dose curve; in most records, active means well fitted curve in the direction sought with a large enough effect; inconclusive means small, poorly fitted or top-dose-only effect, or another doubt; inactive means no such curve, though single readings can be large; an effect the other way counts as inactive or inconclusive.

COc1cc(OC)cc(C(=O)Nc2ccc(S(=O)(=O)Nc3nc(C)cc(C)n3)cc2)c1	ALDH1A1 inh inconclusive (no result: HPGD inh)
COc1cc(/C=N\NC(=O)c2ccc(C)nc2)ccc1OC(=O)c1ccc2c(c1)OCO2	Tau fibril FP 25µM, ALDH1A1 inh inconclusive (no result: HPGD inh)
CC(=O)Nc1ccccc1-c1nnc(SCc2ccccc2Cl)[nH]c1=O	HPGD inh 16µM
COc1ccccc1C(=O)Nc1ccc(-c2nnn(CC(=O)NCc3ccco3)n2)cc1	none (no result: ALDH1A1 inh, HPGD inh)
COc1cccc(OCCCOc2ccc([N+](=O)[O-])cc2Cl)c1	Tau ThT inhib inconclusive, HPGD inh 18µM
COc1ccc(-c2ccc(-c3nc4c(c(=O)[nH]c(=O)n4Cc4ccccc4)n3C)o2)c([N+](=O)[O-])c1	HPGD inh 28µM
CC(C)(O)c1cc(=O)sc2nc3ccccc3n12	none
CCOC(=O)N1CCc2c(sc3c2c(=O)n(Cc2ccccc2)c(=O)n3Cc2ccccc2Cl)C1	none (no result: NPSR antagonist, ALDH1A1 inh, HPGD inh)
Cc1cc(C)cc(Oc2cc(NC(=O)c3cn(C)nc3C)cc([N+](=O)[O-])c2)c1	Tau fibril FP inconclusive, Tau fluor cs 2.5µM[quencher]
COC(=O)c1c(NC(=O)CC2SC(N)=NC2=O)sc2c1CCC(C)C2 (stereo not given)	ALDH1A1 inh 13µM
c1ccc2c(c1)ncn2Cc1nnc2sc(-c3ccncc3)nn12	ALDH1A1 inh 10µM, HPGD inh 7.94µM
CCCNC(=O)Cn1nc([N+](=O)[O-])c([N+](=O)[O-])c1C	none
Cc1ccc(N2C(=O)C3C4C=CC(CNC(=S)Nc5ccc(F)cc5)(O4)C3C2=O)cc1 (stereo not given)	ALDH1A1 inh 0.4µM, HPGD inh 18µM
O=C(N/N=C/C=C/c1cccc([N+](=O)[O-])c1)C(O)c1ccccc1 (stereo not given)	none (no result: HPGD inh)
CC1CCCC(NC(=O)COC(=O)CCC2CCCC2)C1C (stereo not given)	ALDH1A1 inh 11µM, HPGD inh inconclusive
CCN(CC)C(=O)Oc1ccc(Cl)c2cccnc12	none (no result: HPGD inh)
Cc1ccc(N2C(=O)c3ccccc3C2Nc2ccc(S(=O)(=O)N3CCOCC3)cc2)nc1 (stereo not given)	ALDH1A1 inh inconclusive
CCOc1ccc(C2Nc3cccc4cccc(c34)N2)cc1OC	Tau fibril FP inconclusive, Tau ThT inhib 3.5µM, Tau fluor cs inconclusive, ALDH1A1 inh inconclusive
CCCNC(=O)c1c(C)cc(=O)oc1C	none
c1ccc(-c2c(-c3ccccc3)n(Cc3ccco3)c3ncnc(NCCCn4ccnc4)c23)cc1	Tau ThT inhib inconclusive, NPSR antagonist 25µM, ALDH1A1 inh inconclusive, HPGD inh inconclusive
O=c1c(=Nc2ccccc2O)c(=O)c2ccccc12	Tau fibril FP inconclusive, Tau ThT inhib 10µM, ALDH1A1 inh 22µM (no result: HPGD inh)
C=CCCC	none (no result: Tau fibril FP, Tau ThT inhib, Tau fluor cs, NPSR antagonist)
CS(=O)(=O)Nc1cccc(-c2ccc3ncnc(Nc4ccc(F)cc4)c3c2)c1	Tau fibril FP inconclusive, Tau fluor cs inconclusive, HPGD inh inconclusive (no result: NPSR antagonist)
O=C(CCl)Nc1cn(-c2ccccc2)nc1-c1ccccc1	ALDH1A1 inh 14µM (no result: HPGD inh)
C#CCOCCOCCOCCNc1nc(N2CCN(C(=O)[C@H](CCC(=O)O)n3cc(C(N)CC(C)C)nn3)CC2)nc(N2CCN(C(=O)[C@H](Cc3ccc(O)cc3)n3cc(C(N)CC(C)C)nn3)CC2)n1 (stereo not given in full)	ALDH1A1 inh inconclusive (no result: HPGD inh)
COc1cc2cc3c4cc(OC)c(OC)cc4cc[n+]3c(C)c2cc1OC	Tau ThT inhib inconclusive, ALDH1A1 inh inconclusive (no result: NPSR antagonist)
COc1cc(/C=N/N=C2/NC(=O)C(c3ccccc3)S2)ccc1O (stereo not given)	none
COc1ccc(COC(=O)N/C=C/c2ccco2)cc1	Tau fibril FP inconclusive, Tau ThT inhib inconclusive, ALDH1A1 inh 28µM (no result: HPGD inh)
CCN(C(=O)CN1CCN(c2cccc(C(F)(F)F)c2)CC1)c1c(N)n(Cc2ccccc2)c(=O)[nH]c1=O	ALDH1A1 inh inconclusive (no result: HPGD inh)
COc1cccc(CCc2nnc(CCC(=O)NC(C)Cc3cccs3)o2)c1 (stereo not given)	none (no result: ALDH1A1 inh, HPGD inh)
COc1ccc2nc(N3C(=O)/C(=C/c4ccc(Cl)cc4)NC3=S)sc2c1	Tau ThT inhib 1.1µM
C=CCNc1nc2c(c(=O)[nH]c(=O)n2C)n1CCCCC	none
COc1ccc(N/C=C\C(=O)c2ccc(C)cc2)cc1OC	Tau ThT inhib 10µM, Tau fluor cs inconclusive (no result: HPGD inh)
CCCCc1ccc(NC(=O)CC(C)C)cc1	none (no result: HPGD inh)
Cc1cccc(NC2=C/C(=N/S(=O)(=O)c3cccs3)c3ccccc3C2=O)c1	NPSR antagonist 5µM
CCc1nnc2c3ccccc3nc(Nc3ccc(C(C)=O)cc3)n12	none (no result: NPSR antagonist, ALDH1A1 inh, HPGD inh)
COc1cccc(N/N=C/c2cccc(Br)c2O)c1	Tau ThT inhib 18µM, Tau fluor cs 18µM[quencher] (no result: ALDH1A1 inh, HPGD inh)
N=C(N)SCCc1ccc(CCSC(=N)N)cc1	NPSR antagonist inconclusive
COc1ccc(NC2CC(=O)N(c3ccccc3)C2=O)cc1 (stereo not given)	Tau ThT inhib inconclusive, ALDH1A1 inh inconclusive
CC(=O)[C@@H]1[C@@H](C(=O)c2ccc(F)cc2)[C@]2(C(=O)Nc3ccccc32)[C@H]2C=Cc3cc(F)ccc3N12	Tau ThT inhib inconclusive (no result: ALDH1A1 inh, HPGD inh)
CC(OC(=O)C1CCN(S(=O)(=O)c2ccc(Cl)cc2)CC1)C(=O)N1CCc2ccccc21 (stereo not given)	none
CN(C)c1ccc(/C=N/NC(=O)c2sccc2-n2cccc2)cc1	Tau ThT inhib inconclusive, ALDH1A1 inh 20µM (no result: HPGD inh)
O=C(CSc1ncc(-c2ccccc2)[nH]1)Nc1cccc(C(F)(F)F)c1	Tau fibril FP inconclusive, Tau fluor cs 16µM[quencher] (no result: NPSR antagonist, ALDH1A1 inh, HPGD inh)
O=C(/C=N\O)NCCCNCc1ccccc1	ALDH1A1 inh 22µM
CCN(CC)S(=O)(=O)c1ccc(/C=C/C(=O)Nc2ccc(F)c(F)c2F)cc1	ALDH1A1 inh inconclusive
COC(=O)c1c(NC(=O)CSc2ncnc3c2cnn3-c2ccccc2Cl)sc2c1CCCC2	ALDH1A1 inh inconclusive
Cc1ccccc1OCCN1C(=O)c2ccccc2C1=O	HPGD inh 28µM
O=Cc1cccc(Br)c1	ALDH1A1 inh inconclusive (no result: Tau fibril FP, Tau ThT inhib, Tau fluor cs, NPSR antagonist)
CCOC(=O)N1CCC(N2C(=O)c3ccccc3C2Nc2ccccc2C)CC1 (stereo not given)	Tau ThT inhib inconclusive, ALDH1A1 inh inconclusive
CC(C)Cn1cnc2c(c(-c3ccccc3)c(-c3ccccc3)n2Cc2ccco2)c1=N	NPSR antagonist inconclusive
O=P(O)(O)O[C@@H]1O[C@H](CO)[C@@H](O)[C@H](O)[C@@H]1O	none (no result: Tau fibril FP, Tau ThT inhib, Tau fluor cs, NPSR antagonist)
COc1ccccc1NC(=O)C1=C(C)NC(SCC(=O)c2ccc(C)cc2)=C(C#N)C1c1ccco1 (stereo not given)	Tau ThT inhib inconclusive, NPSR antagonist 6.31µM, HPGD inh inconclusive
O=[N+]([O-])c1ccc(O)c(C2=NNC(c3ccccc3F)C2)c1 (stereo not given)	Tau ThT inhib 16µM (no result: ALDH1A1 inh, HPGD inh)
CNC(=S)N=Nc1c(O)[nH]c2ccccc12	Tau ThT inhib inconclusive
Cc1ccc(CNC(=O)c2oc3ccc(S(=O)(=O)N4CCCC(C)C4)cc3c2C)cc1 (stereo not given)	none (no result: NPSR antagonist, ALDH1A1 inh, HPGD inh)
O=C(c1ccncc1)c1ccc(N2CCN(C3CC(=O)N(Cc4cccs4)C3=O)CC2)cc1 (stereo not given)	Tau ThT inhib inconclusive, ALDH1A1 inh inconclusive (no result: HPGD inh)
